Compounds with a hit are over-represented: about 12% of the library has one in this group of screens.
INS promoter inh = TRM-6 insulin promoter activity inhibition | TRM-6 cells (human fetal islet line), insulin promoter-eGFP reporter, imaging; reporter expression induced with tamoxifen | inhibition, % at 2 µM | 130,000 compounds, 0.9% hits | AID 1273;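 active = inhibition above the mean plus 3 SD, with well images judged a real hit on visual review, cut at about 60% in these data, passing the limit was not always enough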
Insulin prom up = MIN6 insulin promoter up-regulation; MIN6 insulin promoter-GFP reporter, high-content imaging; stronger effect = higher value; z-score at 5 µM; 190,000 compounds, 0.3% hits; AID 1625;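 active = z-score above 3 at 5 µM with at least 500 cells counted in the well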
Cl transport mod = KCC2 (human) Cl- transport modulation; Q9H2X9; KCC2 cells, thallium flux FluoZin-2 fluorescence; B-score of Tl+ flux slope (higher = more flux/activation; lower = inhibition) at 10 µM; 190,000 compounds, 2.2% hits; AID 1456;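 active = thallium flux slope and its plate-corrected score both differing from the plate sample mean at a set confidence after two filtering rounds, in either direction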;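 also: slope of fluorescence scaled to starting intensity during 10 to 20 s after thallium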
ROMK primary = modulators of human ROMK potassium channel; B-score at 10 µM; AID 1918; 130,000 compounds, 2% hits; Tet-inducible ROMK, thallium flux fluorescence; actives lie on both sides;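 active = signal ratio slope over the read window, or its plate-corrected B-score, at least 3 SD from the plate mean, either direction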;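 also: B-score of the F/F0 ratio slope over 7 to 12 s after thallium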
WT yeast gro inh = growth inhibition of WT yeast, mitochondrial fusion screen; 190,000 compounds, 2.1% hits; mitochondrial fusion phenotypic screen, WT strain; inhibition, % at 10 µM; AID 1362; in the data active = inhibition above about 58%; tested in S. cerevisiae
L major viab = Leishmania major promastigote growth inhibition; Leishmania major promastigotes, resazurin fluorescence viability; inhibition, % at 10 µM; 200,000 compounds, 9% hits; in the data active = inhibition above about 50%;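 also: promastigotes grown with compound for 44 hours at 28 °C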
A number is an active result; - = inactive; . = not tested or not shown.

SMILES	INS promoter inh	Insulin prom up	Cl transport mod	ROMK primary	WT yeast gro inh	L major viab
CCc1cccc(CC)c1NC(=S)NCCc1c(C)[nH]c2ccc(C)cc12	-	-	-	-	78	53
CCCCNCc1cccn1-c1ccccc1	.	-	-	.	-	-
O=C(COc1ccccc1)NNC(=O)c1cc2ccccc2oc1=O	-	-	-	-	-	-
CCOc1ccc(NS(=O)(=O)c2cc(NC(=O)c3cccc(C)c3)ccc2Cl)cc1	.	-	-	.	-	99
Cc1cc(NC(=O)CSc2nnc(C)n2-c2ccccc2C)no1	-	-	-	-	-	-
NNC(=S)NC1CCS(=O)(=O)C1 (stereo not given)	.	-	-	-	.	.
CC(NCc1cc(Br)ccc1OCC(=O)NCc1ccccc1)c1ccccc1 (stereo not given)	-	-	-	-	-	98
CCOC(=O)c1cc(C#N)c(N2CCN(C)CC2)nc1-c1ccccc1	-	-	.	-	-	89
Cc1ccc(C(=O)NC2CCCCC2)cc1	-	-	-	.	-	-
CC(=O)Nc1ccc(S(=O)(=O)NCCC(=O)OCCN2C(=O)c3ccccc3C2=O)cc1	-	-	-	-	73	-
CC(=O)c1ccc(NC2OC(CO)C(O)C(O)C2O)cc1 (stereo not given)	-	-	-	-	-	-
CS(=O)(=O)NCCCNc1c(Cl)cccc1[N+](=O)[O-]	74.1	-	.	-	-	-
N#Cc1ccc(/C=C/C(=O)c2ccc3c(c2)OCO3)cc1	-	-	-	-	-	-
COc1cc(/C=C/C(=O)c2ccc(F)cc2)cc(OC)c1OC	-	-	-	-	-	100
O=C(CC(Nc1ccc(F)cc1)c1ccccc1)c1ccccc1 (stereo not given)	-	-	-	-	78	-
O=S(Cc1ccc(Br)cc1)Cc1nnc(SCc2ccc(Cl)cc2)n1-c1ccccc1 (stereo not given)	-	-	.	.	-	-
c1ccc2c(c1)[nH]c1c(N3CCCC3)ncnc12	.	-	-	-	69	58
Cc1[nH]n2c(=O)c3c(nc2c1-c1ccc(Cl)cc1)CCC3	-	-	-	-	-	99.5
O=C(CSc1nnc(CCc2ccccc2)n1-c1ccc(Cl)cc1)c1ccccc1	.	-	-	.	67.4	-
CCOc1ccc(S(=O)(=O)NCc2ccccc2Cl)cc1C(N)=O	.	-	-	-	-	-
CC(C)CNC(=S)Nc1ccc(Oc2ccccc2)cc1	-	-	-	-	63	-
Cc1ccc(Nc2cc(C)c3c(O)cccc3n2)cc1C	.	-	-	-	.	.
O=C(O)CCC(=O)CCC(=O)c1ccc(Cl)cc1	-	-	-	-	-	-
CCOC(=O)C1=C(c2ccccc2)N=C2SCC(=O)N2C1c1cccc(OC)c1 (stereo not given)	-	-	-	.	-	-
O=[N+]([O-])c1ccccc1S(=O)(=O)NCCc1ccncc1	-	.	-	-	-	-
SMILES	INS promoter inh	Insulin prom up	Cl transport mod	ROMK primary	WT yeast gro inh	L major viab
Cc1ccc(S(=O)(=O)c2c(N)n(NC(=O)C3CC3)c3nc4ccccc4nc23)cc1	.	-	-	-	-	-
CCOc1cc(CNc2ccccc2)cc(Br)c1OCc1ccc(F)cc1	-	-	-	-	-	-
Cc1ccc2nc(SCC(=O)N3CCOCC3)[nH]c2c1	-	-	-	-	-	-
CCOC(=O)c1ccc(N2C(=O)C=CC2=O)cc1	-	-	-	-	-	-
CC1(C)CC(C(CCN(Cc2ccccc2)C(=O)c2ccco2)c2ccc(F)cc2)CCO1 (stereo not given)	.	-	-	-	75	-
O=c1cc(O)c2ccccc2n1Cc1ccccc1F	-	-	-	-	-	-
CCc1nc(CN2CCCC(C(=O)c3ccc4c5c(cccc35)CC4)C2)c(C)[nH]1 (stereo not given)	-	-	-	-	-	99
O=C(NC(=S)N1CCc2ccccc21)c1ccccc1	.	-	51	.	-	-
OC(Cc1cccnc1)(Cc1cccnc1)c1cc2ccccc2[nH]1	-	-	-	-	-	55
COC(=O)C1=C(C)NC(=O)NC1C1CC=CCC1 (stereo not given)	.	-	-	.	-	-
O=C(Nc1ccc(Cl)c(C(F)(F)F)c1)NC1CC2CCCC(C1)N2C1CC1 (stereo not given)	-	.	-	.	.	60
CCC(=O)Nc1cccc(NC(=O)c2ccc(Br)cc2)c1	-	-	-	.	-	-
CCOC(=O)c1c(-c2ccccc2)oc2cc(CN(C)C)c(O)c(CN(C)C)c12	-	.	-	.	.	100.1
CC(Sc1ccccc1)C(=O)Nc1ccccc1C(=O)N1CCOCC1 (stereo not given)	-	-	-	.	-	-
O=C(Nc1cnn(Cc2ccc(F)cc2)c1)C(c1ccccc1)c1ccccc1	-	-	-	.	-	51
O=C(Nc1c(C(=O)O)oc2ccc(Br)cc12)c1ccccc1	.	-	.	.	-	-
CC(=O)/C=C/c1ccc2ccccc2n1	-	-	-	.	-	100.4
COc1ccc(OC)c(C2C(C(=O)Nc3ccc(F)cc3)=C(C)Nc3nc(CCCO)nn32)c1 (stereo not given)	-	-	-	.	-	-
O=C(O)/C=C/c1cn(-c2ccccc2)nc1-c1cccc([N+](=O)[O-])c1	.	-	.	.	.	.
N/C(=N\c1nc2c(c(=O)[nH]1)CCCC2)Nc1ccccc1	-	-	.	-	-	-
O=C(COC(=O)c1c(Cl)ccc(Cl)c1Cl)NC(=O)NCc1ccccc1	-	-	-	-	-	79
COc1ccc(-c2cc(-c3ccccc3)c(C#N)c(S(C)=O)n2)cc1 (stereo not given)	.	-	.	-	-	100
CNC(=O)C1(CC(C)C)C=CCN1C(C)=O (stereo not given)	-	-	-	-	-	-
OCCNCC1(O)C2CC3CC(C2)CC1C3 (stereo not given)	.	-	.	-	-	-
N#C/C(=C(/O)CN1CCN(c2ccccc2F)CC1)c1nc(-c2ccc(Cl)cc2)cs1	-	.	.	.	-	-
SMILES	INS promoter inh	Insulin prom up	Cl transport mod	ROMK primary	WT yeast gro inh	L major viab
CCCCc1n[nH]c(=S)n1Cc1ccccc1	.	-	-	-	-	-
Cc1ccccc1/C=N/NC(=O)Cc1ccc(Cl)cc1	-	-	-	-	-	-
CSc1ccc(-c2nc(CSCC(=O)NCCCN3CCOCC3)c(C)o2)cc1	-	-	-	-	-	-
COc1ccc(COc2cc(-c3cccc(OC)c3)nc3ccc(NC(C)=O)cc23)cc1	-	-	-	-	-	-
CCOC(=O)c1cnc2ccc(OCC)cc2c1NCc1ccccc1OC	-	-	-	-	-	97
CC(=O)CSc1nc2ccccc2o1	-	.	-	.	-	-
CCC(C)c1ccc(NC(=S)NCc2cccs2)cc1 (stereo not given)	-	-	-	.	-	67
CN(C)CCOc1nc(-c2ccccc2)nc2c1oc1ccccc12	-	-	-	.	-	99.8
COc1cccc(/C=N/NC(=O)Cn2nc(C)c([N+](=O)[O-])c2C)c1O	.	-	-	.	-	82
C/C(=N\NC(=O)c1ccccc1)c1cccc(Br)c1	.	-	-	-	-	-

High-throughput results (PubChem BioAssay)
